# Screening data: PubChem, National Center for Advancing Translational Sciences (NCATS)
# Only some compounds are listed: those with a hit (about 6.6% of all), similar ones and a draw of the others.
# HT1080-NT tox = kills 2HG-producing HT-1080-NT fibrosarcoma cells | hit rate 1.6% among 360,000 | Potency, µM (top dose mostly 46.1 µM), for the others: top-dose activity, negative = less viability, hits mostly cytotoxic | AID 686970 | HT-1080-NT fibrosarcoma viability, CellTiter-Glo ATP luminescence, 48 h;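 note: NT is the 2HG producing partner of a matched IDH1 knockdown line; 0% = DMSO-treated cells and -100% = media-only wells without cells; nearly all actives have a fitted effect of over 55% in size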
#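 750 cells/well, RPMI + 5% FBS; 2 h settle, compound pin-transfer, 48 h at 37 degrees C. CellTiter-Glo 10 min RT, luminescence. Normalized to DMSO and media-only wells.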
# TGFb SMAD3 inh = blocks TGF-b signaling; HepG2 CAGA-GFP TGF-b/SMAD3 reporter, GFP fluorescence, 18 h; TGF-beta stimulated, 500 pg/mL final; Potency, µM (doses to about 46.1 µM), for the others: at the top dose activity, negative = inhibition, most hits filed as inhibitors; hit rate 1.2% among 410,000; AID 588855; note: % is set by controls: 0 for no effect and ±100 for the full control effect; nearly all actives have a fitted effect of over 65% in size
#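 Cell-based qHTS in HEPG2 carrying a CAGA-GFP Smad reporter; compounds added before 500 pg/mL final TGF-beta, 18 h incubation at 37 degrees C, GFP fluorescence quantified per cell by imaging cytometry.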
# KB-V1 cytotox = KB-V1 MDR subline cytotoxicity; KB-V1 MDR cells viability, CellTiter-Glo, 72 h; Potency, µM (titrated, usually from 46.1 µM), usual class: cytotoxic; hit rate 3.4% among 400,000; AID 1347076; note: % is set by controls: 0 for no effect and ±100 for the full control effect; nearly all actives have a fitted effect of over 60% in size
#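 Potencies derive from concentration-effect curves fitted to normalized luminescence (CellTiter-Glo) of KB-V1 cells treated for 72 h at 37 degrees C in phenol-red-free DMEM containing 10% FBS.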
# KB-3-1 tox = KB-3-1 parental cell cytotoxicity. KB-3-1 viability, CellTiter-Glo ATP luminescence, 72 h. Potency, µM (series often up to 46.1 µM), most hits filed as cytotoxic. hit rate 1.4% among 400,000; note: % is set by controls: 0 for no effect and ±100 for the full control effect; nearly all actives have a fitted effect of over 60% in size
#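 Cells are dispensed, compounds pinned in, plates held at 37 °C for 72 h, then CellTiter-Glo is added and luminescence read after 10 minutes. Cell line: parental KB-3-1 in phenol-red-free DMEM, 10% FBS.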
# HT1080 IDH1KD tx = HT-1080 IDH1 knockdown cell toxicity (counter line) | HT-1080 IDH1 knockdown viability, ATP luminescence, 48 h | Potency, µM (highest dose often 46.1 µM), for the others: at the top dose activity, negative = toxicity, usual class: cytotoxic | hit rate 2% among 360,000;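 note: 0% = DMSO wells and -100% = cell-free medium wells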
#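 CellTiter-Glo luminescence after 48 h compound exposure at 37 degrees C of IDH1-knockdown HT-1080 cells in 5% FBS RPMI. %Activity scaled between DMSO wells and cell-free media wells, with curves fitted and assigned curve classes.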
# HepG2 viability = HepG2 cytotoxicity, counter-screen for TGF-b inhibitors; Potency, µM (highest dose often 46.1 µM), for the others: at the top dose activity change, negative = cytotoxicity, usual class: cytotoxic; HepG2 CAGA-GFP viability, ATP luminescence, 18 h; hit rate 0.76% among 410,000
#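 CellTiter-Glo luminescence gave cytotoxicity after 18 hours at 37 degrees C. The cells were HepG2 CAGA-GFP in 1% FBS DMEM, stimulated with 500 pg/mL TGF-beta after compound addition. %Activity was normalised to no-cell wells (complete cell-killing) and DMSO (no toxicity), and curves were fitted and classified.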
# * = called active by the depositor; i = inactive; ? = inconclusive; nt = no result shown. Calls come from the whole dose curve; as a rule, active = well fitted curve in the direction sought with a large enough effect; inconclusive = small, poorly fitted or top-dose-only effect, or another doubt; inactive = no such curve, though single readings can be large; an effect the other way counts as inactive or inconclusive. Potency is the fitted concentration of half-maximal effect.
SMILES,HT1080-NT tox,TGFb SMAD3 inh,KB-V1 cytotox,KB-3-1 tox,HT1080 IDH1KD tx,HepG2 viability
COc1cccc2c(C)cc3nnc(SCC(=O)Nc4ccc(C)cc4)n3c12,nt,11%,nt,nt,nt,1%
COc1ccc(C(=O)c2coc(-c3ccccc3C(=O)O)c2C(=O)O)cc1,9%,2%,i,i,14%,5%
Cc1ccc(C(=O)C(C(=O)/C=C/c2ccccc2)=C2SCCCS2)cc1,12µM*,-20%,i,8.2µM*,10µM*,-83%
c1nc(NCCCN2CCOCC2)c2cc(-c3ccc4c(c3)OCO4)ccc2n1,nt,nt,i,i,nt,nt
CN(Cc1cccc(F)c1)C(=O)c1ccc(NS(=O)(=O)c2ccc3[nH]c(=O)[nH]c3c2)cc1,-4%,-16%,i,?,-2%,0.28µM*
NC(=O)c1ccccc1NC(=O)Cn1nc(Cc2cccnc2)c2ccccc2c1=O,nt,?,nt,nt,nt,-28%
COCOCCn1cc(CN2CCS(=O)(=O)N(Cc3ccc(-c4ccncc4)cc3)C(C(C)C)C2=O)nn1 (configuration not stated),4%,15%,i,i,1%,-17%
Cc1cccc(/C=C/C(=O)c2cc(Br)ccc(=O)c2O)c1,?,?,?,?,?,-29%
O=C(NC1CCCCC1)C(CCc1ccccc1)N1CCc2ccccc2C1 (configuration not stated),?,10µM*,?,?,?,-12%
O=C(CSc1c2c(nc3cc(Cl)ccc13)CCCC2)NCc1ccco1,-19%,18µM*,?,i,?,-44%
CSc1nn(Cc2ccc(Br)cc2)c(N(C(C)=O)C(C)=O)c1S(=O)(=O)c1ccccc1,nt,?,?,i,nt,11µM*
Cc1ccc(/C=C/C(O)=C2/C(=O)N(C)C3(C)CC2c2ccccc2O3)cc1 (configuration not stated),?,-7%,i,15µM*,?,-43%
O=C(NNC(=O)c1cc(-c2ccccc2)nc2ccccc12)Nc1cccc(Cl)c1,18µM*,?,?,i,?,-34%
CCOc1ccc(S(=O)(=O)Nc2cc(Cl)ccc2O)cc1,?,?,i,?,23µM*,-38%
Cn1cc(/C=C/c2cc[n+](C)cc2)c2cc(F)ccc21,?,125%,i,i,?,-23%
CCN(c1ccccc1)S(=O)(=O)c1ccc(C(=O)Nc2c(C)n(C)n(-c3ccccc3)c2=O)cc1,-3%,-10%,i,i,-4%,-8%
O=C(Nc1ccccc1C(=O)O)c1ccc(Br)o1,-25%,0%,i,i,?,-19%
CC(=O)N1CCN(C(=S)Nc2ccc(SC(F)F)cc2)CC1,9%,2%,21µM*,i,-3%,4%
CCCSCCCNC(=O)C1CCN(c2nc3ccccc3nc2C(F)(F)F)CC1,nt,?,i,i,nt,-5%
CCOc1ccc(NC(=O)CN2CCSc3ccc(S(=O)(=O)N4CCCC4)cc32)cc1,nt,-21%,10µM*,?,nt,-10%
C=CCn1c(SCC(=O)N2CCOCC2)nc2sc(CC)cc2c1=O,-2%,-7%,4.6µM*,i,-7%,-17%
O=C(/C=C/c1ccc(F)cc1)Nc1cccc([S+](=O)([O-])Nc2ccccc2F)c1,nt,nt,i,i,nt,nt
O=C(Nc1ccccc1N1CCN(C(=O)c2ccccc2)CC1)c1ccc([N+](=O)[O-])o1,?,11µM*,?,?,16µM*,-198%
O=C(CCS(=O)(=O)c1ccccc1)Nc1nc(-c2cccs2)cs1,-10%,?,23µM*,i,-16%,-61%
O=c1cc(N/N=C/c2ccccc2)[nH]c(=O)[nH]1,3.7µM*,9%,i,?,7.3µM*,4%
SMILES,HT1080-NT tox,TGFb SMAD3 inh,KB-V1 cytotox,KB-3-1 tox,HT1080 IDH1KD tx,HepG2 viability
Cc1ccc(C)c(NC(=S)NCCc2ccc(F)cc2)c1,-2%,?,i,i,-1%,-36%
COc1ccccc1-c1ccnc2c(-c3ccc(Br)cc3)c(C)nn12,nt,?,i,i,nt,4%
Cc1ccc(C)c(N2CCN(C(=S)Nc3ccc4nc(N5CCN(C)CC5)cc(C)c4c3)CC2)c1,?,?,i,?,?,10µM*
Cc1ccc(-n2nc3c(=O)n(C(C)C(=O)NCc4ccccc4C)nc(C)c3c2C)cc1 (configuration not stated),nt,?,i,15µM*,nt,-32%
CC(Sc1nnc2ccccn12)C(=O)Nc1ncc(Cl)cc1Cl (configuration not stated),8%,-1%,i,i,-1%,-25%
CCCCN(CC)CCCNC(=S)Nc1ccc2nc(N3CCN(C)CC3)cc(C)c2c1,18µM*,-1%,i,i,?,-19%
Cc1ccc(NC(=O)Cn2c(=O)n(CC3CCC(C(=O)NC(C)C)CC3)c(=O)c3sccc32)cc1 (configuration not stated),nt,-5%,i,i,nt,-1%
CCN(CC)C(=O)COn1c(SCC(=O)N(CC)CC)nc2ccccc2c1=O,-1%,2%,16µM*,i,13%,-8%
Nc1nnc(SCC(=O)NC2CCCC2)s1,9%,-1%,i,i,14%,-1%
Cc1cc(C(=O)Nc2ccc3c(c2)OCCO3)c(C)o1,-7%,?,i,i,-7%,-39%
CCCCNc1nc2ccccc2n1CC(=O)N1CCc2ccccc2C1,-26%,?,10µM*,i,?,-23%
Cc1ccc(CN2C(=O)CN(C3CCCCCC3)C(=O)C2c2ccc(F)cc2)cc1 (configuration not stated),nt,-7%,nt,nt,nt,-4%
O=C(/C=C/c1ccco1)Nc1ccccn1,?,-10%,?,5.8µM*,?,-52%
N=c1n(CCO)c2ccccc2n1Cc1ccc(Cl)cc1,-28%,?,i,i,-16%,-35%
COCCCn1c(=O)c2sccc2n(Cc2ccc(C)cc2)c1=O,2%,1%,i,i,-2%,13µM*
COc1ccc(/C=N\Nc2ccc([N+](=O)[O-])cc2[N+](=O)[O-])c(C(=O)O)c1OC,-14%,?,i,i,1%,5%
